Assay [1] in a line: NCI Yeast Anticancer Drug Screen. Data for the rad50 strain (AID 155).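 Also: 0% = growth of vehicle-only cultures of the same strain.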 To be noted: S. cerevisiae rad50 strain growth inhibition, hits give high values. Put shortly:
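Genetically altered yeast (DNA repair pathway); compound treatment; growth inhibition vs vehicle ctrl.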

The nature of assay [2]: NCI Yeast Anticancer Drug Screen. Data for the mec2-1 strain (AID 157). To be noted: S. cerevisiae mec2-1 strain, hits give high values. In outline:
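Yeast mec2-1 mutant treated with compound. Readout: growth inhibition vs vehicle controls.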

Assay [3] in a line: NCI Yeast Anticancer Drug Screen. Data for the sgs1 mgt1 strain (AID 161).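 Also: 0% = growth of cultures given vehicle only.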 To be noted: S. cerevisiae sgs1 mgt1 strain, hits give high values. Put shortly:
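Test agents were incubated with a DNA-repair-mutant yeast strain. Growth was then read and compared against vehicle-treated controls.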

Assay [4] in a line: NCI Yeast Anticancer Drug Screen. Data for the cln2 rad14 strain (AID 165).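 Also: 0% = growth equal to vehicle treated cultures.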 To be noted: S. cerevisiae cln2 rad14 strain, hits give high values. In outline: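 cln2 rad14 yeast strain; compound exposure; growth inhibition read vs vehicle controls.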
Assay [5] is described as follows: NCI Yeast Anticancer Drug Screen. Data for the bub3 strain (AID 167). To be noted: S. cerevisiae bub3 mutant strain, hits give high values. In outline: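 Yeast carrying a defined mutation is treated with each compound, and growth is compared with that of vehicle-exposed cells to give inhibition.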
Assay [6] in a line: NCI Yeast Anticancer Drug Screen. Data for the mlh1 rad18 strain (AID 175). To be noted: S. cerevisiae mlh1 rad18 strain growth inhibition, hits give high values. Put shortly:
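Yeast w/ defined DNA-repair lesions; compound exposure; growth vs vehicle controls → % inhibition.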

The mark [7] stands for this setting: at 5.0 µM (retest, dose inferred, filed as 0.5).
The mark [8] stands for this setting: at 50.0 µM (retest, dose inferred, filed as 5.0).

The panel holds about 79,000 compounds, 15% with a hit somewhere; the sample as a whole holds those more often. Values without a mark were called inactive. The source made the active and inactive calls. Rule as the data show it: active = growth inhibition above about 70%; inactive = the rest.

Results on six compounds are retold here after PubChem BioAssay (NCI).

For the compound `COc1ccc(/C=C(/NC(=O)c2ccccc2)C(=O)Nc2ccccc2)cc1OC`, the growth inhibition was -13% in assay [1] (setting [7]); -6% in assay [1] (setting [8]); 3.3% in assay [1] (at 50.0 µM); -7% in assay [2] (setting [7]); -12% in assay [2] (setting [8]); 16.1% in assay [2] (at 50.0 µM). The growth inhibition is -6% in assay [3] (setting [7]); -5% in assay [3] (setting [8]); -18.4% in assay [3] (at 50.0 µM); -23% in assay [4] (setting [7]); -24% in assay [4] (setting [8]); 50.5% in assay [4] (at 50.0 µM). Moreover, the growth inhibition in assay [5] (setting [7]) is -6%; in assay [5] (setting [8]), 9%; in assay [5] (at 50.0 µM), -8.25%; in assay [6] (setting [7]), -4%; in assay [6] (setting [8]), -11%; in assay [6] (at 50.0 µM) it was 29.3%.

In the case of `O=C(O)/C=C\C(=O)Nc1ccc2c(c1)C(=O)c1cc(F)ccc1-2`, the growth inhibition in assay [1] (setting [7]) is 10%; in assay [1] (setting [8]), 20%; in assay [1] (at 50.0 µM) it was 29%; in assay [2] (setting [7]), -1%; in assay [2] (setting [8]) it was -7%; in assay [2] (at 50.0 µM) it was -2.7%. The growth inhibition in assay [3] (setting [7]) is -4%; in assay [3] (setting [8]) it was 19%; in assay [3] (at 50.0 µM), -5.2%; in assay [4] (setting [7]) it was -6%; in assay [4] (setting [8]), 6%; in assay [4] (at 50.0 µM) it was 68.2%. Besides, the growth inhibition was -2% in assay [5] (setting [7]); 2% in assay [5] (setting [8]); -36.6% in assay [5] (at 50.0 µM); 8% in assay [6] (setting [7]); 17% in assay [6] (setting [8]); 4.5% in assay [6] (at 50.0 µM).

For `CC(=O)c1ccc([N+](=O)[O-])o1`, the growth inhibition in assay [1] (setting [7]) is 19%; in assay [1] (setting [8]), 98% (active); in assay [1] (at 50.0 µM), 96.5% (active); in assay [2] (setting [7]) it was 22%; in assay [2] (setting [8]), 99% (active); in assay [2] (at 50.0 µM) it was 92.2% (active). The growth inhibition is 11% in assay [3] (setting [7]); 61% in assay [3] (setting [8]); 91.3% (active) in assay [3] (at 50.0 µM); 0% in assay [4] (setting [7]); 97% (active) in assay [4] (setting [8]); 86.9% (active) in assay [4] (at 50.0 µM). Further, the growth inhibition is 21% in assay [5] (setting [7]); 99% (active) in assay [5] (setting [8]); 92.5% (active) in assay [5] (at 50.0 µM); 38% in assay [6] (setting [7]); 99% (active) in assay [6] (setting [8]); 98.4% (active) in assay [6] (at 50.0 µM).

As to `O=C(N/N=C/c1ccccc1[O-])c1ccccc1O.O=C(N/N=C/c1ccccc1[O-])c1ccccc1O.[Mn+2]`, the growth inhibition was 48% in assay [1] (setting [7]); 99% (active) in assay [1] (setting [8]); 99.2% (active) in assay [1] (at 50.0 µM); 39% in assay [2] (setting [7]); 98% (active) in assay [2] (setting [8]); 99.8% (active) in assay [2] (at 50.0 µM). For the same compound, the growth inhibition was 63% in assay [3] (setting [7]); 100% (active) in assay [3] (setting [8]); 97.7% (active) in assay [3] (at 50.0 µM); 28% in assay [4] (setting [7]); 99% (active) in assay [4] (setting [8]); 99% (active) in assay [4] (at 50.0 µM). In addition, the growth inhibition in assay [5] (setting [7]) is 48%; in assay [5] (setting [8]), 99% (active); in assay [5] (at 50.0 µM) it was 99.6% (active); in assay [6] (setting [7]) it was 40%; in assay [6] (setting [8]), 99% (active); in assay [6] (at 50.0 µM), 97.8% (active).

For `CC1CCC(SC2CC(=O)CCC2=O)CC1` (stereo not drawn), the growth inhibition was 19% in assay [1] (setting [7]); 98% (active) in assay [1] (setting [8]); 99% (active) in assay [1] (at 50.0 µM); 19% in assay [2] (setting [7]); 99% (active) in assay [2] (setting [8]); 99.2% (active) in assay [2] (at 50.0 µM). Besides, the growth inhibition in assay [3] (setting [7]) is 21%; in assay [3] (setting [8]), 99% (active); in assay [3] (at 50.0 µM), 92% (active); in assay [4] (setting [7]), 6%; in assay [4] (setting [8]) it was 99% (active); in assay [4] (at 50.0 µM), 98.2% (active). In addition, the growth inhibition was 24% in assay [5] (setting [7]); 98% (active) in assay [5] (setting [8]); 98.7% (active) in assay [5] (at 50.0 µM); -1% in assay [6] (setting [7]); 98% (active) in assay [6] (setting [8]); 98.6% (active) in assay [6] (at 50.0 µM).

`CCOP(=O)(OCC)C(NC(=O)OCC(Cl)(Cl)Cl)n1nnc(C(=O)OC)c1C(=O)OC` (stereo not drawn): the growth inhibition in assay [1] (setting [7]) is -7%; in assay [1] (setting [8]), 79% (active); in assay [1] (at 50.0 µM), -8.8%; in assay [2] (setting [7]), -4%; in assay [2] (setting [8]), 46%; in assay [2] (at 50.0 µM), 4.15%. The growth inhibition in assay [3] (setting [7]) is -6%; in assay [3] (setting [8]) it was 89% (active); in assay [3] (at 50.0 µM), 10.6%; in assay [4] (setting [7]), -3%; in assay [4] (setting [8]), 69%; in assay [4] (at 50.0 µM) it was 36.4%. The growth inhibition is -1% in assay [5] (setting [7]); 92% (active) in assay [5] (setting [8]); -0.7% in assay [5] (at 50.0 µM); -1% in assay [6] (setting [7]); 70% (active) in assay [6] (setting [8]); -1.15% in assay [6] (at 50.0 µM).
